Laboratory results from ChEMBL document CHEMBL3433997, “St. Jude Leishmania screening dataset” (2016).

What was measured:
Type in all cases: functional
[1] = biological target: Solute carrier family 2, facilitated glucose transporter member 1 (Homo sapiens) (UniProt P11166); assay: ST_JUDE_LEISH: Cytotoxicity at 2uM final concentration against transgenic Leishmania Mexicana promastigotes LmGLUT1 that are glucose transport deficient and complemented with the human glucose transporter GLUT1. Activity is measured by DNA content using SYBR green in vitro
[2] = biological target: Hexose transporter 1 (Plasmodium falciparum) (UniProt O97467); assay: ST_JUDE_LEISH: Cytotoxicity at 2uM final concentration against transgenic Leishmania Mexicana promastigotes LmPfHT that are glucose transport deficient and complemented with the Plasmodium falciparum hexose transporter. Activity is measured by DNA content using SYBR green in vitro
[3] = biological target: Glucose transporter (Leishmania mexicana) (UniProt O61059); assay: ST_JUDE_LEISH: Cytotoxicity at 2uM final concentration against transgenic Leishmania Mexicana promastigotes LmGT2 that are glucose transport deficient and complemented with the L. Mexicana glucose transporter 2. Activity is measured by DNA content using SYBR green in vitro

Solute carrier family 2, facilitated glucose transporter member 1 (Homo sapiens), sequence (P11166 whole entry): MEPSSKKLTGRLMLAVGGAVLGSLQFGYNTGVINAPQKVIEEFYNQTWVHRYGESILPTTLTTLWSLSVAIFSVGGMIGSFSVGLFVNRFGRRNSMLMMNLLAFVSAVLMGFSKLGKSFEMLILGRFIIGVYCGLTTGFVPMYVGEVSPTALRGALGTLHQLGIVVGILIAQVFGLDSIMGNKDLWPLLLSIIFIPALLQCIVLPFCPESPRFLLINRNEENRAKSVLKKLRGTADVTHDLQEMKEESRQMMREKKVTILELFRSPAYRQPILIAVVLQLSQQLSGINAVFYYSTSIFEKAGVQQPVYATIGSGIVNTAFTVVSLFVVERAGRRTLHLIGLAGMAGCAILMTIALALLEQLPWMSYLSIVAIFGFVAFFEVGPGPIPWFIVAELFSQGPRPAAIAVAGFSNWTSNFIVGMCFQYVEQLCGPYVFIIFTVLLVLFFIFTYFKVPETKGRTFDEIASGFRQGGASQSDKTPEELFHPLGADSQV

Row | Structure (SMILES) | inhibition [1] [%] | inhibition [2] [%] | inhibition [3] [%]
1 | CCc1ccc(NC(=O)c2ccc(CN3CCCN(CC4CCCCC4)CC3)cc2)cc1 | 7.57 | 10.3 | 7.64
2 | Cc1cc(N[C@@H](C)C(=O)Nc2ccccc2)nc(NCCc2ccc(F)cc2)n1 | 2.77 | 4.77 | 1.18
3 | CCN(CC)c1ccc(C(c2ccc(N(CC)CC)cc2)c2ccc([N+](=O)[O-])cc2)cc1 | 15.3 | 10.4 | 8.28
4 | Cc1cc(CN2CC[C@H](NC(=O)c3ccc(Cl)c(Cl)c3)C2)ccc1OCCCN(C)C | -2.61 | -3.17 | -2.57
5 | COc1ccc2nccc([C@@H](O)CN3CCC(NCCOc4cccc(C(F)(F)F)c4Cl)CC3)c2c1 | 11.3 | 12 | 6.66
6 | Nc1nc(N)c2c(ccc3c2ccn3C2CCCCC2)n1 | 24.3 | 36.6 | 25.7
7 | Cc1cccc2nc(-c3cccc(-c4cccc(CNCCc5cccn5C)c4)c3)[nH]c12 | 0.04 | 2.29 | -0.27
8 | CN1CCC(c2cc3c(cc2Br)CCN3C(=O)Nc2ccc(-c3ccncc3)c(Cl)c2)CC1 | 0.33 | 1.09 | 0.25
9 | COc1ccc(CCN(C)CCCOc2ccc(NC(=O)c3cccc4c(=O)c5ccccc5[nH]c34)cc2)cc1OC | 5.62 | 2.58 | 1.73
10 | COc1ccccc1C1CCN(C2CCC(NC(=O)/C=C/c3cc(C(F)(F)F)ccc3F)CC2)CC1 (stereo not drawn) | 2.98 | 2.36 | 3.14
11 | Cc1cccc2nc(-c3ccc(-c4ccc(CN5CCCCC5CO)cc4)cc3)[nH]c12 (stereo not drawn) | 27.8 | 31.6 | 19.5
12 | COc1c(C(=O)NC2CCN(Cc3ccccc3)C2)cnc2ccccc12 (stereo not drawn) | 11.8 | 9.19 | 8.95
13 | Cc1ccc(NC(=O)NC2CCN(CCCCCNC(=O)C3CC3c3ccc(Cl)c(Cl)c3)CC2)cc1 (stereo not drawn) | -4.5 | -2.29 | -3.29
14 | COc1ccc(NC(=O)[C@H](Cc2ccccc2)Nc2cc(C)nc(NCCc3ccccn3)n2)cc1 | 4.73 | 5.3 | -0.86
15 | Cc1cc(N[C@@H](CC(C)C)C(=O)NCCc2ccccc2)nc(NCCc2ccc(F)cc2)n1 | -0.03 | 0.66 | -1.31
16 | COc1cc2nc(NCCCOC(C)C)n3nc(-c4ccccc4)nc3c2cc1OC | 11.4 | 10.4 | 7.73
17 | c1ccc(C2=NN=C(c3ccccn3)C3C4CC(C23)C2C3CC(c5ccccc53)C42)nc1 (stereo not drawn) | 5.41 | 4.38 | 1.22
18 | Cc1ccc(S(=O)(=O)N(CCCN2CCN(C)CC2)Cc2csc(-c3ccc(CNCc4ccccc4)cc3)n2)cc1 | 9.12 | 7.67 | 9.91
19 | Cn1ncc2c3c(CCN4CCC(NCc5ccc6c(c5)NC(=O)CO6)CC4)c(Cl)cnc3ccc21 | 1.41 | 2.09 | -0.28
20 | c1ccc(-c2nc3ccccc3[nH]2)c(Nc2ccnc3cc(-c4nccs4)ccc23)c1 | 4.76 | 0.91 | 0.58
21 | CC(=O)Nc1ccc([N+](=O)[O-])c2c(Br)cccc12 | 8.2 | 8.74 | 10.4
22 | CCOC(=O)NCCSC(C)(C)[C@H](NC(=O)[C@H](Cc1cc2ccccc2s1)[C@H](CC)N(O)C=O)C(=O)Nc1nccs1 | 0.32 | 0.28 | -0.04
23 | CC(CCCCC(=O)Nc1ccc(C(F)(F)F)cc1)NCC(O)c1cccc(Cl)c1 (stereo not drawn) | 1.04 | -0.95 | 1.56
24 | CN1CCC(N2CCN(C(=O)c3cccc(-c4cccc(-c5nc6ccccc6[nH]5)c4)c3)CC2)CC1 | 0.86 | 2.54 | 2.11

Row | Structure (SMILES) | inhibition [1] [%] | inhibition [2] [%] | inhibition [3] [%]
25 | CC(=O)NCCNc1nccc(N2CCc3ncnc(Nc4ccc(OCc5cccc(F)c5)c(Cl)c4)c3C2)n1 | 0.07 | -2.13 | -2.74
26 | COc1cc(CCCON2C(=N)N=C(N)NC2(C)C)cc(OC)c1OC | 1.04 | -0.26 | 1.06
27 | O=C(NCCN1CCCC1)c1cccc(-c2ccc(-c3nc4cc(F)ccc4[nH]3)s2)c1 | 2.21 | 2.37 | 3.1
28 | O=C(Nc1ccc(Cn2ncc(N3CCCNCC3)c(Cl)c2=O)cc1)Nc1cc(Cl)cc(Cl)c1 | 2.15 | 3.38 | 0.75
29 | CCCc1cc(C(C)=O)ccc1OCCCON1C(=N)N=C(N)NC1(C)C | 22.1 | 29.3 | 20.5
30 | O=C(NCc1ccccc1)NC(CCCN1CCC(Oc2cccc(Cl)c2)CC1)c1ccc(Cl)c(Cl)c1 (stereo not drawn) | 2.71 | -0.32 | -0.18
31 | OCC1CCN(Cc2cccc(-c3cccc(-c4nc5cc(C(F)(F)F)ccc5[nH]4)c3)c2)CC1 | 2.74 | 0.35 | 0.14
32 | Oc1ccc(Br)cc1C(O)CNCc1ccccc1OCc1ccccc1 (stereo not drawn) | 2.85 | 3.54 | 2.87
33 | N=C(N)c1ccc(Nc2nccc(Nc3nc(-c4ccccc4)cs3)n2)cc1 | 0.38 | 0.47 | -0.9
34 | CCC[C@@H]([C@@H](CC(C)C)C(=O)N[C@@H](CCCCNC(=O)c1ccccn1)C(=O)Nc1nccs1)N(O)C=O | 4.93 | 6.98 | 1.73
35 | Cc1ccc(C(C#N)c2ccc3c(C(F)(F)F)cc(C(F)(F)F)nc3n2)cc1 (stereo not drawn) | 1.88 | 2.44 | 4.34
36 | Clc1ccc2c(NCCc3ccccn3)ccnc2c1 | 6.58 | 6.15 | 6.87
37 | COc1ccc(C=C2SC(=N)N(c3ccccc3OC)C2=O)cc1 | 6.44 | 5.54 | 6.86
38 | COc1cc(F)c2ncc(Cl)c(CCN3CCC(NCc4ccc5c(c4)OCCO5)CC3)c2c1 | 41.6 | 54.6 | 68.8
39 | Cc1ccc(C2CCN(CCCCNC(=O)c3ccc(-c4ccc(C#N)cc4)cc3)CC2)c(O)c1 | 7.24 | 7.29 | 7.94
40 | NC1CCCN(Cc2ccc(-c3cccc(-c4nc5cc(F)ccc5[nH]4)c3)cc2)C1 (stereo not drawn) | -0.79 | 0.23 | -1.33
41 | FC(F)(F)c1ccc2[nH]c(-c3cccc(-c4ccc(CNCC5CCCO5)cc4)c3)nc2c1 (stereo not drawn) | 11.3 | 8.39 | 6.46
42 | Fc1ccc2[nH]c(-c3ccc(-c4cccc(CN5CCN(c6ccncc6)CC5)c4)cc3)nc2c1 | 2.37 | 1.42 | 4.07
43 | COc1cc2nc(N3CCC(CNC(=O)c4ccc(-c5ccc(Cl)cc5)cc4)CC3)nc(N)c2cc1OC | 9.23 | 8.03 | 9.81
44 | c1ccc2sc(Sc3ncnc4sccc34)nc2c1 | 2.07 | -1.08 | 0.27
45 | c1ccc(Oc2ccc(Nc3ccnc4cc(-c5ccc(CN6CCOCC6)o5)ccc34)cc2)nc1 | -1.57 | -1.03 | -0.13
46 | COc1ccc(NC(=O)[C@H](CC(C)C)Nc2ccnc(Nc3ccccc3)n2)cc1 | 0.79 | 2.71 | -0.96
47 | Cc1ccccc1CN1CCCN(Cc2ccc(C(=O)Nc3ccc(Cl)cc3)cc2)CC1 | 7.5 | 6.18 | 6.4
48 | CN1CCN(CCCN(Cc2csc(-c3ccc(CNCc4ccccc4)cc3)n2)C(=O)Nc2cc(Cl)cc(Cl)c2)CC1 | 9.09 | 6.74 | 7.7

Row | Structure (SMILES) | inhibition [1] [%] | inhibition [2] [%] | inhibition [3] [%]
49 | Cc1ccc(F)c(OCC2CCN(c3ncc(C(=O)NC4CC4)cc3Cl)CC2)c1 | -1.14 | 2.1 | 1.1
50 | N#Cc1ccc(N2CCN(Cc3ccc(-c4ccc(-c5nc6cc(C(F)(F)F)ccc6[nH]5)s4)cc3)CC2)nc1 | 2.33 | 1.76 | 0.96
51 | CC1CN(Cc2cccc(F)c2)CCN1c1ccc(NC(=O)c2ccc(F)cc2)cc1 (stereo not drawn) | 2.15 | 1.55 | 8.54
52 | O=C(CC1SC(N2N=C(c3cccs3)CC2c2ccccc2)=NC1=O)Nc1ccc(Cl)cc1 (stereo not drawn) | 1.98 | 2.91 | -0.33
53 | O=C(Nc1ccc(-c2nc3ccccc3[nH]2)cc1)c1ccc(Cl)s1 | 3.19 | 2.35 | 1.71
54 | CC(C)(C)c1nn(-c2ccccc2)c2[nH]c(=O)c(CNC3CCCCC3)cc12 | 1.69 | 1.5 | 2.72
55 | O=C(Nc1cccc(CN2CCN(Cc3ccc(O)cc3)CC2)c1)c1ccc(Cl)c(Cl)c1 | 3.5 | 5.27 | 2.47
56 | Fc1ccccc1C=NN=c1cc[nH]c2ccc(C(F)(F)F)cc12 | 3.03 | 3.13 | 2.13
57 | Cc1cc(N[C@@H](CC(C)C)C(=O)NCCOc2ccccc2)nc(NCC2CCCCC2)n1 | 3.08 | 9.67 | 6.41
58 | CS(=O)(=O)c1ccc(CNCc2ccc(-c3ccc(-c4nc5cc(C(F)(F)F)ccc5[nH]4)s3)cc2)cc1 | 12 | 10.7 | 9.87
59 | COc1ccc2nccc(N(C)CC3(O)CCC(NCc4cc5c(cn4)OCCO5)CC3)c2n1 (stereo not drawn) | 1.51 | 1.7 | 1.71
60 | COc1cc(OC)cc(-c2nn(-c3ccc([N+](=O)[O-])cc3C#N)c(=S)n2CC2CCCO2)c1 (stereo not drawn) | 2.04 | 1.07 | -7.78
61 | Cc1ccc(S(=O)(=O)n2cc(-c3ccnc(N)c3)c3cc(Br)cnc32)cc1 | 4.4 | 4.2 | 1.4
62 | Nc1nc(N)c2c(ccc3c2cnn3Cc2cccnc2)n1 | 39.8 | 51.2 | 38.1
63 | O=C(c1ccc(-c2ccc(-c3nc4cc(F)ccc4[nH]3)cc2)cc1)N1CCCCC1CN1CCC(O)C1 (stereo not drawn) | 4.53 | 4.9 | 1.78
64 | COc1ccc(Nc2nccc(NCC(O)c3cccc(C(F)(F)F)c3)n2)cc1 (stereo not drawn) | 1.24 | 2.47 | -1.44
65 | NC(=O)c1cccc(Nc2nccc(Nc3ccc(Oc4cccc(Cl)c4)c(Cl)c3)n2)c1 | 10.6 | 9.87 | 7.71
66 | Cc1ccc(C)c2sc(N(CCCn3ccnc3)C(=O)C=Cc3cccs3)nc12 | 1.74 | 2.3 | -1.56
67 | O=C(CCc1c[nH]cn1)Nc1ccc(-c2cccc(-c3nc4ccccc4[nH]3)c2)cc1 | 0.28 | 0.66 | 0.03
68 | NC1CCN(Cc2cccc(-c3ccc(-c4nc5ccccc5[nH]4)s3)c2)C1 (stereo not drawn) | 3.94 | 2.41 | 4.58
69 | COc1ccc(C(c2ccc(N(C)C)cc2)c2ccc(N(C)C)cc2)cc1 | 95.3 | 94.5 | 84.9
70 | CN1CCN(CCCCCNc2c3ccccc3nc3ccccc23)CC1 | 28 | 21.1 | 17.9
71 | O=C(Nc1ccc(-c2ccc(-c3nc4cc(C(F)(F)F)ccc4[nH]3)s2)cc1)c1ccoc1 | 0.13 | -0.79 | -1.02
